Experimental data as given in the supplement of paper PMC10849652.
The full data set covers some 7,900 targets. This sample favours those with a hit. About 0.6% of all pairs of compound and target were hits. A number with no mark means an inactive call.

Assays:
Test in all cases: log2 fold change, soluble protein after heating vs DMSO (PISA); higher = thermal stabilisation; K562 cells, 10 uM, 30 min; active = over 0.2 and 3.5 SD of the protein, either way, in both replicates (recomputed)
[1] = compound: C1=CC=C(C=C1)[C@H](COC2=CC3=C(C=C2)NC(=O)N3)NC(=O)C4=CC=CN(C4=O)CC5=CC(=C(C=C5)F)F
How it was run: (§1)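 Thermal stability values are relative to control samples and come from duplicates. They are expressed as log2 fold changes. For measurement, K562 cells (2×10^6 cells/mL) received 10 μM compound for 30 min, and aliquots were heated for 3 min over 48°C-58°C, pooled, and extracted at 4°C in PBS with 0.5% NP-40. Soluble protein, the supernatant after 21,000xg for 90 min, was quantified by TMTpro 16plex LC-MS/MS with equalised channel sums.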

[2] = compound: CC1=C(SC2=C1C(=N[C@H](C3=NN=C(N32)C)CC(=O)N)C4=CC=C(C=C4)Cl)C
How it was run: as §1

[3] = compound: CC1=C2C(=CC=C1)N=C(N(C2=O)C3=CC=CC=C3C)CN4C=NC5=C(N=CN=C54)N
How it was run: as §1

[4] = compound: Cc1sc2c(c1C)C(c1ccc(Cl)cc1)=N[C@@H](CC(=O)OC(C)(C)C)c1nnc(C)n1-2
How it was run: as §1

[5] = compound: c1ccc([C@@H]2C[C@H]2NC2CCNCC2)cc1
How it was run: as §1

Chain of UniProt Q9UKV5 (Q9UKV5 whole entry, looked up): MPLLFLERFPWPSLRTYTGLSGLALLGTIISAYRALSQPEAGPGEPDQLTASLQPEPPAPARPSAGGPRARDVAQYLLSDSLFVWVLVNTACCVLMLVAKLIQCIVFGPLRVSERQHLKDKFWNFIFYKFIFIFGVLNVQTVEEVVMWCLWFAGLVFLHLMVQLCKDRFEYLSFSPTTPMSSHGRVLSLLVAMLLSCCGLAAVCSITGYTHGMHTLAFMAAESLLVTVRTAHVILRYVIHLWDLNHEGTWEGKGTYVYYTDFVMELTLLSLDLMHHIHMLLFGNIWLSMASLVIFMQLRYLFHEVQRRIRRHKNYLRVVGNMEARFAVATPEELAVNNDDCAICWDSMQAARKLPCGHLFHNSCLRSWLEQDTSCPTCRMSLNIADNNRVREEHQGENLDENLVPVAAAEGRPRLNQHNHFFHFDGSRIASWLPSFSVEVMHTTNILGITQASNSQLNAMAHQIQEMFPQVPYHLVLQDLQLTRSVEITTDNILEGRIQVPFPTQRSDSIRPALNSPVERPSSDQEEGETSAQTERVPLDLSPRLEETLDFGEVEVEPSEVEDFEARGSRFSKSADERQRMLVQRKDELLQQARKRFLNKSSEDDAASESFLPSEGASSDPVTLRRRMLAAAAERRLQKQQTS
Chain of UniProt Q9UHQ4 (Q9UHQ4 whole entry, looked up): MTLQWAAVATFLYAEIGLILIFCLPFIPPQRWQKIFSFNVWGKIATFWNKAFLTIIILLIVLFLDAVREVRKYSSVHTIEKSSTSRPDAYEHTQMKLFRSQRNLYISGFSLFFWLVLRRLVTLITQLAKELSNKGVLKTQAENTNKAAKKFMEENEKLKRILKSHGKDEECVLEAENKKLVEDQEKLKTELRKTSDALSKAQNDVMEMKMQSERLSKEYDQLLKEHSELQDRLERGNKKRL
Chain of UniProt P53367 (P53367 whole entry, looked up): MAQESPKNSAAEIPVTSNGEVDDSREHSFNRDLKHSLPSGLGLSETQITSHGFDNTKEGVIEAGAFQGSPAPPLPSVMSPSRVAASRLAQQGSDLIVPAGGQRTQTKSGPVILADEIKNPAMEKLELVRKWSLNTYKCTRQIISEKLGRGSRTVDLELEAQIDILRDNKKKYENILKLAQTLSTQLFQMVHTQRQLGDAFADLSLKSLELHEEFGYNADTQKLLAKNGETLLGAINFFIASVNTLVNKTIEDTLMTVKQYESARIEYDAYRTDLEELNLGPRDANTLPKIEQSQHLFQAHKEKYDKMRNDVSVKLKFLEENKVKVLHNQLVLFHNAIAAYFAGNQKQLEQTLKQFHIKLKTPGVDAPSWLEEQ
Chain of UniProt O14981 (O14981 whole entry, looked up): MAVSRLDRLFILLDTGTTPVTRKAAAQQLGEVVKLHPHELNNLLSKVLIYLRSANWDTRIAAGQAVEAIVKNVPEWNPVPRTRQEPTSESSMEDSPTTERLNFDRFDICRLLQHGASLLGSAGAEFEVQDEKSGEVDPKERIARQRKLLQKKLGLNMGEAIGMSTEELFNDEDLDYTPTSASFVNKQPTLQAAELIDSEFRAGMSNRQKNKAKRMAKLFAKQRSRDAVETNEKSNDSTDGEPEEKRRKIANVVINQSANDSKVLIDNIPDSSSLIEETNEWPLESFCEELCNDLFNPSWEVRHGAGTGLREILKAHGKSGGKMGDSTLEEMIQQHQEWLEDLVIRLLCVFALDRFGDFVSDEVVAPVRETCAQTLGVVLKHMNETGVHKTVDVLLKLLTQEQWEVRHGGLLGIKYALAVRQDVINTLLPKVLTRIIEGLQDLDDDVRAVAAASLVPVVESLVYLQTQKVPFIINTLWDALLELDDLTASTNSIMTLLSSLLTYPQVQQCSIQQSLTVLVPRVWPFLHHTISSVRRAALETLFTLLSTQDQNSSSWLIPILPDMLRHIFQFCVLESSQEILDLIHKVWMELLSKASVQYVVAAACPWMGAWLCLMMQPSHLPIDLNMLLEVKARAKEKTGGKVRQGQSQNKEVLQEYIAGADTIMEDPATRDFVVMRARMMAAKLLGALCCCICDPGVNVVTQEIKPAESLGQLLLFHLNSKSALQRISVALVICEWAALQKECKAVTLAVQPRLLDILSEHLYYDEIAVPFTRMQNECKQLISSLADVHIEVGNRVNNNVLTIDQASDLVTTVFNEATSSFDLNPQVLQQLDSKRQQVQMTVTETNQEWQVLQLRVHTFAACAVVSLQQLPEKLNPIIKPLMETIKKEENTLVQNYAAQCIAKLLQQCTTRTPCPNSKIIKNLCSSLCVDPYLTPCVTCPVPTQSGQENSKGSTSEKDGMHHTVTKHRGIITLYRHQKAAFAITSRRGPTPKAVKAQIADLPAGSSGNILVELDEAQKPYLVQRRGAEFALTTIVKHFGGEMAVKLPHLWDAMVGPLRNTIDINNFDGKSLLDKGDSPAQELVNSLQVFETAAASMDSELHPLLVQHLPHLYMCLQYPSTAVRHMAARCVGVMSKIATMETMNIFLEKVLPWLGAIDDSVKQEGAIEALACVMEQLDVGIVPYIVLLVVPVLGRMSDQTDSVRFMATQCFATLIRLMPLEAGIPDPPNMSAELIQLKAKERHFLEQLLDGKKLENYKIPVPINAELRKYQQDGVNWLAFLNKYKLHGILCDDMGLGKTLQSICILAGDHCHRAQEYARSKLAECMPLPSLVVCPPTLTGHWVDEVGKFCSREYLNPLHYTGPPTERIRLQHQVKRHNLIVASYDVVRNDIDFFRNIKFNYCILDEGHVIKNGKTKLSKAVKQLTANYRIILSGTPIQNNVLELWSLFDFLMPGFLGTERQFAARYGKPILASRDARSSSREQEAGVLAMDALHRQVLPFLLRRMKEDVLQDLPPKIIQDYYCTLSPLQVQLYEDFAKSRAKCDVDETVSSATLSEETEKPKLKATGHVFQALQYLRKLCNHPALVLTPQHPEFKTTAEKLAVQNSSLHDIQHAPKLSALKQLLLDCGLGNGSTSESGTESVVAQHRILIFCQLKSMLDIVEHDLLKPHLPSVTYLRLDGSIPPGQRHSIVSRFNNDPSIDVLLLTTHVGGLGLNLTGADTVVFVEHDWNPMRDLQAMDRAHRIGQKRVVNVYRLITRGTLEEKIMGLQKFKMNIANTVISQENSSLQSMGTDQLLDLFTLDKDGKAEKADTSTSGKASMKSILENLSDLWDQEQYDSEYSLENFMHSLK
Chain of UniProt P11766 (P11766 whole entry, looked up): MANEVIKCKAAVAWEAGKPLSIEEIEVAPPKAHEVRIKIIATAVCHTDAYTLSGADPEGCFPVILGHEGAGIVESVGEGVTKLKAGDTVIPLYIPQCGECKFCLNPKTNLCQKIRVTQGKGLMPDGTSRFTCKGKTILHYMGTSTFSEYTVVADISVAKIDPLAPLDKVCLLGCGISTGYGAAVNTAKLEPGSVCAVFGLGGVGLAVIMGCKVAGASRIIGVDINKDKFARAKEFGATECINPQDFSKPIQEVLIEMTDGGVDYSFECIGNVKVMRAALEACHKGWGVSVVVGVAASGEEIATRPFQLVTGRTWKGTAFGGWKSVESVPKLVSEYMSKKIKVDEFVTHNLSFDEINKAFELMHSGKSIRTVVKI
Chain of UniProt P30043 (P30043 whole entry, looked up): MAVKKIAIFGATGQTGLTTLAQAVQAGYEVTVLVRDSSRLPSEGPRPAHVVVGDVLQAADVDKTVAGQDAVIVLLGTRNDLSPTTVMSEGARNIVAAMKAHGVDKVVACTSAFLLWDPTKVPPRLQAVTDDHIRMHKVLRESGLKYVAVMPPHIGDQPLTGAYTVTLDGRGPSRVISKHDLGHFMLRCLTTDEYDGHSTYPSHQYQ
Chain of UniProt Q14457 (Q14457 whole entry, looked up): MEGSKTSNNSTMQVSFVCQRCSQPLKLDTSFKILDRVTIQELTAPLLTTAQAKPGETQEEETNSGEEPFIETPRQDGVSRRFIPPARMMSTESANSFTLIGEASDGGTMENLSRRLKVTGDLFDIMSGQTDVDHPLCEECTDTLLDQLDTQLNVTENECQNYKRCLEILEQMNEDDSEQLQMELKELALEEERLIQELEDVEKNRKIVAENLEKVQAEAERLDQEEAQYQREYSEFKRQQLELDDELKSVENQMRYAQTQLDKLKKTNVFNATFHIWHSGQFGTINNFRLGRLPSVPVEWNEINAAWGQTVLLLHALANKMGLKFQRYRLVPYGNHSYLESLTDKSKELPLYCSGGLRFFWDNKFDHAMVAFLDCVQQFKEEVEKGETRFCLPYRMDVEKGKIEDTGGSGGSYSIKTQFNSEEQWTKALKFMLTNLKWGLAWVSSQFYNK
Chain of UniProt O43823 (O43823 whole entry, looked up): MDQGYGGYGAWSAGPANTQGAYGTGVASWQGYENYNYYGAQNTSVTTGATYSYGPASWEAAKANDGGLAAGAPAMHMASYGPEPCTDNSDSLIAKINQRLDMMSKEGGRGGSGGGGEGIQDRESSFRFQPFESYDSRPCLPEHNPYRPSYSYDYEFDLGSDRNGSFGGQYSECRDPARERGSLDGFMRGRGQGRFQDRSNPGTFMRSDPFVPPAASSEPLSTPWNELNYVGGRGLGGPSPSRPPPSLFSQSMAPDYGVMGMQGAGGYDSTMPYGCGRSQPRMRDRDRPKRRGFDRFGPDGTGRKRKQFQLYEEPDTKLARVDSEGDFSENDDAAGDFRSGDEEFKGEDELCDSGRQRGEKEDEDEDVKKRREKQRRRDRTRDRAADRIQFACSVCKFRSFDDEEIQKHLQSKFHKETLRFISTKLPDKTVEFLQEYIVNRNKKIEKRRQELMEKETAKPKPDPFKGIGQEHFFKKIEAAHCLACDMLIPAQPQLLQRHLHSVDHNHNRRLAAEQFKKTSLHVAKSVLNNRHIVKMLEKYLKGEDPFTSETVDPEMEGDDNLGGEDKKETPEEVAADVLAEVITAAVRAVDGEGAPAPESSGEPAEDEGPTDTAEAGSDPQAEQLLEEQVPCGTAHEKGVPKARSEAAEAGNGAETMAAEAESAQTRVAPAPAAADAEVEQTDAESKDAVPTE

Target | log2 fold change [1] | log2 fold change [2] | log2 fold change [3] | log2 fold change [4] | log2 fold change [5]
BCAP29 isoform 2 (UniProt Q9UHQ4) | -0.017 | 0.029 | 0.035 | -0.008 | 0.032
AP2M1 (UniProt Q96CW1) | -0.005 | 0.03 | -0.013 | 0.006 | 0.009
BTAF1 (UniProt O14981) | 0.051 | -0.003 | 0.124 | 0.005 | 0.055
AKAP8 (UniProt O43823) | 0.012 | -0.03 | 0.105 | -0.018 | 0.347 (active)
ADH5 (UniProt P11766) | 0.026 | 0.024 | 0.025 | -0.023 | 0.017
ARFIP1 (UniProt P53367) | 0.04 | 0.042 | 0.051 | -0.065 | -0.03
AMFR (UniProt Q9UKV5) | -0.043 | -0.004 | 0.023 | 0.024 | -0.046
BLVRB (UniProt P30043) | -0.029 | 0.027 | -0.01 | -0.006 | 0.013
BECN1 (UniProt Q14457) | -0.071 | 0.061 | -0.017 | 0.021 | 0.05
